From PubChem BioAssay AID1159580 (chemical genetic matrix, 2015)
The campaign covered roughly 5,500 compounds. About 2,000 (36%) were called active. Roughly 18% stayed inconclusive and do not appear here. No stated cut-off is given here; in the data, active means normalized growth mostly below about 0.91 (no sharp cut-off); inconclusive means no clear call, values can overlap the other calls; inactive means mostly above about 0.92. This is one part of the list.

Experiment: chemical genetic growth profiling, strain panel (AID 1159580);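 further: tested at 20 µM; growth read once vehicle control cultures reached saturation at 30 °C; 1 = growth at the plate median or of vehicle wells; lower values mean less growth of the strain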
Conditions: growth OD

Measured: normalized growth

O=C1NC(=O)C(=O)C(=O)N1
inactive: S. cerevisiae deletion strains, locus YJR075W, strain HOC1, active compounds read low 1.04 | S. cerevisiae deletion strains, locus YKL009W, strain mrt4, active compounds read low 0.992 | S. cerevisiae deletion strains, locus YKL068W, active compounds read low 0.997 | S. cerevisiae deletion strains, locus YKL085W, strain MDH1 (second series), active compounds read low 1 | S. cerevisiae deletion strains, locus YKL085W, strain MDH1, active compounds read low 1 | S. cerevisiae deletion strains, locus YKL160W, strain elf1, active compounds read low 0.989 | S. cerevisiae deletion strains, locus YKL190W, strain CNB1, active compounds read low 1.01 | S. cerevisiae deletion strains, locus YKR001C, strain vps1, active compounds read low 0.994 | S. cerevisiae deletion strains, locus YKR026C, strain gcn3, active compounds read low 0.992 | S. cerevisiae deletion strains, locus YKR091W, strain srl3, active compounds read low 0.989 | S. cerevisiae deletion strains, locus YLL001W, strain dnm1, active compounds read low 0.994 | S. cerevisiae deletion strains, locus YLL026W, active compounds read low 0.998 | S. cerevisiae deletion strains, locus YLL041C, strain sdh2, active compounds read low 1 | S. cerevisiae deletion strains, locus YLR027C, strain aat2, active compounds read low 1 | S. cerevisiae deletion strains, locus YLR039C, strain RIC1, active compounds read low 1.04 | S. cerevisiae deletion strains, locus YLR058C, strain SHM2, active compounds read low 1.02 | S. cerevisiae deletion strains, locus YLR102C, strain apc9, active compounds read low 0.987 | S. cerevisiae deletion strains, locus YLR113W, strain HOG1, active compounds read low 0.967 | S. cerevisiae deletion strains, locus YLR221C, strain rsa3, active compounds read low 0.99 | S. cerevisiae deletion strains, locus YLR258W, strain gsy2, active compounds read low 1.01 | S. cerevisiae deletion strains, locus YLR262C, strain YPT6 (second series), active compounds read low 0.989 | S. cerevisiae deletion strains, locus YLR262C, strain YPT6, active compounds read low 1.04 | S. cerevisiae deletion strains, locus YLR268W, strain sec22, active compounds read low 0.968 | S. cerevisiae deletion strains, locus YLR320W, strain mms22, active compounds read low 0.994 | S. cerevisiae deletion strains, locus YLR330W, strain CHS5, active compounds read low 1.01 | S. cerevisiae deletion strains, locus YLR342W, strain FKS1 (second series), active compounds read low 1.05 | S. cerevisiae deletion strains, locus YLR342W, strain FKS1, active compounds read low 0.975 | S. cerevisiae deletion strains, locus YLR357W, strain rsc2, active compounds read low 0.952 | S. cerevisiae deletion strains, locus YLR370C, strain arc18, active compounds read low 0.982 | S. cerevisiae deletion strains, locus YLR371W, strain rom2, active compounds read low 0.978 | S. cerevisiae deletion strains, locus YLR384C, strain iki3, active compounds read low 0.99 | S. cerevisiae deletion strains, locus YLR418C, strain cdc73, active compounds read low 0.991 | S. cerevisiae deletion strains, locus YML016C, strain PPZ1, active compounds read low 1.01 | S. cerevisiae deletion strains, locus YML032C, strain rad52, active compounds read low 0.976 | S. cerevisiae deletion strains, locus YML120C, strain ndi1, active compounds read low 0.99 | S. cerevisiae deletion strains, locus YML124C, strain tub3, active compounds read low 0.993 | S. cerevisiae deletion strains, locus YMR058W, strain fet3, active compounds read low 0.999 | S. cerevisiae deletion strains, locus YMR078C, strain ctf18, active compounds read low 0.98 | S. cerevisiae deletion strains, locus YMR125W, strain sto1, active compounds read low 0.982 | S. cerevisiae deletion strains, locus YMR129W, active compounds read low 0.982 | S. cerevisiae deletion strains, locus YMR205C, strain PFK2, active compounds read low 1 | S. cerevisiae deletion strains, locus YMR223W, strain ubp8, active compounds read low 1.01 | S. cerevisiae deletion strains, locus YMR231W, strain pep5, active compounds read low 0.98 | S. cerevisiae deletion strains, locus YMR263W, strain SAP30, active compounds read low 1.01 | S. cerevisiae deletion strains, locus YMR307W, strain GAS1, active compounds read low 1.03 | S. cerevisiae deletion strains, locus YNL067W, strain RPL9B, active compounds read low 1.01 | S. cerevisiae deletion strains, locus YNL071W, strain lat1, active compounds read low 0.988 | S. cerevisiae deletion strains, locus YNL128W, strain TEP1, active compounds read low 1.02 | S. cerevisiae deletion strains, locus YNL153C, strain GIM3, active compounds read low 1.02 | S. cerevisiae deletion strains, locus YNL183C, strain NPR1, active compounds read low 0.912 | S. cerevisiae deletion strains, locus YNL209W, strain ssb2, active compounds read low 0.985 | S. cerevisiae deletion strains, locus YNL233W, strain BNI4, active compounds read low 1.01 | S. cerevisiae deletion strains, locus YNL248C, strain rpa49, active compounds read low 0.996 | S. cerevisiae deletion strains, locus YNL250W, strain rad50, active compounds read low 0.995 | S. cerevisiae deletion strains, locus YNL271C, strain bni1, active compounds read low 0.995 | S. cerevisiae deletion strains, locus YNL298W, strain CLA4, active compounds read low 0.999 | S. cerevisiae deletion strains, locus YNL307C, strain MCK1, active compounds read low 1.01 | S. cerevisiae deletion strains, locus YNL322C, strain KRE1 (second series), active compounds read low 0.989 | S. cerevisiae deletion strains, locus YNL322C, strain KRE1, active compounds read low 1.01 | S. cerevisiae deletion strains, locus YNR049C, strain mso1, active compounds read low 0.988 | S. cerevisiae deletion strains, locus YNR052C, strain pop2, active compounds read low 0.971 | S. cerevisiae deletion strains, locus YOL006C, strain TOP1, active compounds read low 1.1 | S. cerevisiae deletion strains, locus YOL012C, strain htz1 0.951 | S. cerevisiae deletion strains, locus YOL147C, strain pex11, active compounds read low 0.998 | S. cerevisiae deletion strains, locus YOR001W, strain rrp6, active compounds read low 0.969 | S. cerevisiae deletion strains, locus YOR061W, strain CKA2, active compounds read low 1.01 | S. cerevisiae deletion strains, locus YOR069W, strain VPS5, active compounds read low 1.01 | S. cerevisiae deletion strains, locus YOR070C, strain gyp1, active compounds read low 0.984 | S. cerevisiae deletion strains, locus YOR080W, strain dia2, active compounds read low 0.99 | S. cerevisiae deletion strains, locus YOR083W, strain WHI5, active compounds read low 0.996 | S. cerevisiae deletion strains, locus YOR106W, strain vam3, active compounds read low 0.99 | S. cerevisiae deletion strains, locus YOR136W, strain idh2, active compounds read low 0.996 | S. cerevisiae deletion strains, locus YOR144C, strain elg1, active compounds read low 0.987 | S. cerevisiae deletion strains, locus YOR184W, strain ser1, active compounds read low 0.997 | S. cerevisiae deletion strains, locus YOR231W, strain MKK1, active compounds read low 0.964 | S. cerevisiae deletion strains, locus YOR265W, strain rbl2, active compounds read low 1.01 | S. cerevisiae deletion strains, locus YOR270C, strain vph1, active compounds read low 1.07 | S. cerevisiae deletion strains, locus YOR290C, strain snf2, active compounds read low 0.983 | S. cerevisiae deletion strains, locus YOR316C, strain cot1, active compounds read low 0.987 | S. cerevisiae deletion strains, locus YPL051W, strain arl3, active compounds read low 1.01 | S. cerevisiae deletion strains, locus YPL055C, strain LGE1, active compounds read low 1.04 | S. cerevisiae deletion strains, locus YPL078C, strain atp4, active compounds read low 0.987 | S. cerevisiae deletion strains, locus YPL106C, strain sse1, active compounds read low 0.99 | S. cerevisiae deletion strains, locus YPL240C, strain hsp82, active compounds read low 0.995 | S. cerevisiae deletion strains, locus YPL241C, strain CIN2, active compounds read low 1.01 | S. cerevisiae deletion strains, locus YPL256C, strain CLN2, active compounds read low 0.955 | S. cerevisiae deletion strains, locus YPR119W, strain clb2, active compounds read low 0.983 | S. cerevisiae deletion strains, locus YPR141C, strain kar3, active compounds read low 0.994 | S. cerevisiae deletion strains, locus YPR163C, strain tif3, active compounds read low 0.987 | S. cerevisiae deletion strains, locus YPR167C, strain met16, active compounds read low 0.986 | S. cerevisiae deletion strains, strain wtn01, active compounds read low 0.98 | S. cerevisiae strains, strain wild type, active compounds read low 1.02
